We go through 94 compounds from PubChem BioAssay AID492967 (ICCB-Longwood Screening Facility, Harvard Medical School, 2010).

The structures appear in SMILES notation. About 320 (0.23%) of roughly 140,000 compounds were called active. Rule as the data show it: active = z-score mostly below about -2.9 (no sharp cut-off); inactive = mostly above about -1.9. This excerpt belongs to a sample that is enriched for actives.

The test system of this assay is CapD gamma-glutamyltranspeptidase (Bacillus anthracis Ames Ancestor). The experiment in a line: inhibition of CapD gamma-glutamyltranspeptidase – biochemical, fluorescence intensity, primary screen (AID 492967). The settings on record: purified CapD enzyme, fluorescence intensity read-out; hits give low values.
On to `COC(=O)c1c(NC(=O)Cn2nc([N+](=O)[O-])c(Br)c2C)sc2c1CCC(C)C2` (centres undefined), for which the z-score is -0.48 (inactive). To `NC(=O)CCc1cn(-c2ccccc2)nc1-c1ccccc1` belongs -0.045 (inactive). For the compound `O=C1C2C3c4ccccc4C(c4ccccc43)C2C(=O)N1c1ccccc1Cl` (centres undefined), the z-score was 0.425 (inactive). In the case of `CCOC(=O)CC(=O)CSc1nc2c(sc(=S)n2CCc2ccccc2)c(=O)n1Cc1ccco1`, the z-score was 0.52 (inactive). As to `CC1=NN(c2ccccc2)C(=O)CC1`, the z-score was 0.205 (inactive). For `COc1ccc(OC)c(/C=N/NC(=O)c2cn(C)c3ccccc23)c1`, the z-score is 14.4 (inactive). As to `CCCCc1ccc2nc(N)sc2c1`, the z-score was -0.715 (inactive).

For the compound `O=C(O)c1cc2cccnc2nc1C(F)(F)F`, the z-score is -0.285 (inactive).

With `O=c1oc2ccccc2cc1-c1nc(-c2ccc(Cl)cc2)cs1`, the z-score is 0.955 (inactive). As to `Cc1ccc2c(c1)-c1onc(C(=O)NC3CCCCC3)c1CO2`, the z-score was 3.98 (inactive). Turning to `O=C(CN1CCN(c2ccc([N+](=O)[O-])cn2)CC1)Nc1ccc2c(c1)OCO2`, the z-score was -0.23 (inactive). For the compound `FC(F)(F)C1=CC=NCCN1`, the z-score is -4.38 (active). On to `CCN1CCN(CCNC(=O)c2ccc(NC(=O)C3=CSCCO3)cc2)CC1`, for which the z-score was -0.9 (inactive).

For `CCO/C=C1\SC(=S)N(Cc2ccccc2)C1=O`, the z-score is -0.945 (inactive). Turning to `CCOC(=O)C1=C(C)NC(C)=C(C(=O)OCC)C1c1cn(-c2ccccc2)nc1-c1ccc(F)cc1`, the z-score was 3.54 (inactive). `CCOc1cccc2cc(C(=O)Nc3ccc(Oc4ccccc4)cc3)c(=O)oc12`: the z-score was 1.48 (inactive). Turning to `C=CCN(C(=O)c1ccc(N2CC3CC(C2)c2cccc(=O)n2C3)c(NC(=O)c2ccc(OC)cc2)c1)c1ccccc1` (centres undefined), the z-score is -0.49 (inactive).

Take `COc1ccc2nc(SCC(=O)Nc3cc(NC(=O)CSc4nc5ccc(OC)cc5[nH]4)cc(C(=O)O)c3)[nH]c2c1`: the z-score is -1.48 (inactive).

As for `CCOc1cc(/C=C2\SC(=S)N(C(C)C(=O)O)C2=O)ccc1O` (centres undefined), the z-score is -2.57 (inactive). To `O=C1CCCC2=C1C(c1ccc(Cl)cc1)c1c(ccc3ccccc13)N2` (centres undefined) belongs 0.255 (inactive). To `CCOC(=O)C1=CN(Cc2ccc(OC)cc2)C=C(C(=O)OCC)C1c1cc(Br)c(OCC)c(OC)c1` belongs 22.1 (inactive); to `CC(C)CCOc1ccc(C(=O)C(C)C)cc1`, 0.445 (inactive); to `O=C(c1ccc(C(F)(F)F)cc1)N1CCC(c2nnc(-c3ccccc3)o2)CC1`, -0.12 (inactive). In the case of `COc1ccc(N2CCN(c3ncnc4sc(C(=O)NCc5ccccc5OC)c(C)c34)CC2)cc1`, the z-score was -0.385 (inactive). `CN(c1ncnc2c1nc1n2CCCCC1)C1CCCCC1`: the z-score is 0.88 (inactive). On to `CC(C)(C)OC(=O)/N=C(\N)N(CCCC(NC(=O)OC(C)(C)C)C(=O)NCc1cccs1)C(=O)OC(C)(C)C` (centres undefined), for which the z-score was -0.295 (inactive).

`C=C1Cn2c(nnc2-c2ccc(Br)cc2)S1`: the z-score is 0.32 (inactive).

For `O=C(C1CCN(S(=O)(=O)c2ccc3[nH]c4c(c3c2)CCCCC4)CC1)N1CCCC1`, the z-score is -0.165 (inactive). Consider `Nc1[nH]c(=S)sc1C(=O)Nc1nccs1`, for which the z-score was -5.56 (active). With `CC(C)(C)c1ccc(S(=O)(=O)Nc2ccc3c(c2)N(S(=O)(=O)c2cccc(C(F)(F)F)c2)CC3)cc1`, the z-score is -0.6 (inactive).

With `COc1ccc2oc(=O)c(C(=O)NC(C)(C)C)cc2c1`, the z-score is 13.9 (inactive).

With `O=C(Nc1nccs1)c1cc(=O)c2ccccc2o1`, the z-score was -0.41 (inactive). With `C=CCn1c(=S)sc2c(=O)[nH]c(C)nc21`, the z-score was -5.7 (active). Consider `Cc1ccc2cc3cc(C(=O)NCc4ccc(F)cc4)oc3nc2c1`, for which the z-score is 50.4 (inactive).

In the case of `C/C(=N\NC(=O)C1CCCCC1)c1cccs1`, the z-score is -0.47 (inactive). Turning to `CCC(=O)NCCc1nc2ccccc2n1CC`, the z-score was -0.29 (inactive). Take `N#C/C(=C\C=C\c1ccccc1)c1nc2ccccc2[nH]1`: the z-score is 2.54 (inactive). Regarding `COc1ccc(CN2C(=O)CC(C(=O)Nc3ccc(F)cc3)SC2=Nc2ccccc2)cc1` (centres undefined), the z-score is -0.02 (inactive). `CC(C)Oc1ccccc1Oc1ccc([N+](=O)[O-])cn1`: the z-score was -0.145 (inactive). As to `O=C(O)CC(CC(=O)Oc1ccccc1N1CCCC1)c1ccccc1` (centres undefined), the z-score is -0.435 (inactive). As to `CCCCCNC(=O)c1ccc2c(c1)[nH]c(=S)n1c3ccccc3nc21`, the z-score is -0.3 (inactive).

In the case of `O=C(O)CSc1ncn(-c2ccccc2)n1`, the z-score was 0.115 (inactive). Regarding `CCOC(=O)c1ccc(N2N=C(C(F)(F)F)/C(=C/c3cc(Cl)c(O)c(OC)c3)C2=O)cc1`, the z-score was -0.22 (inactive). Take `CCN(CC)C(=O)Cn1ncc2c3ccccc3n(Cc3ccccc3)c2c1=O`: the z-score was 2.73 (inactive). Take `O=C(CN1C(=O)CC(c2ccccc2)Sc2ccccc21)NCc1ccccc1` (centres undefined): the z-score was -0.28 (inactive). The value for `COC(=O)c1sc(-c2cccs2)cc1NS(=O)(=O)c1ccccc1` was 41.9 (inactive); that for `Cc1nc(Nc2ccc(S(N)(=O)=O)cc2)nc(Nc2ccc(S(N)(=O)=O)cc2)c1Br` was -0.56 (inactive). With `COc1cccc(C(=O)c2cc3ccc(O)cc3oc2=O)c1`, the z-score is -6.04 (active). Take `CC1=C(C(=O)OCCc2ccccc2)C(c2ccccc2C(F)(F)F)NC(=O)N1C` (centres undefined): the z-score is -0.495 (inactive). To `O=[N+]([O-])c1ccc(-c2ccc(-c3[nH]c(-c4cccc([N+](=O)[O-])c4)nc3-c3ccccc3)cc2)cc1` belongs 0.025 (inactive); to `O=C1NC(=S)N/C1=C/c1cc(I)cc(I)c1O`, -0.725 (inactive). The value for `COc1ccc(C2CC(=O)C3=C(C2)Nc2ccc4ccccc4c2C3c2ccc3c(c2)OCO3)cc1` (centres undefined) was 1.5 (inactive); that for `O=C(NCCO)c1ccc(/C=N/O)nc1` was 0.075 (inactive); that for `CC(C)C(O)(C(=O)OC[C@@H]1CC[N+]2([O-])CCC[C@@H]12)C(C)O` (some centres undefined) was 0.78 (inactive). Take `O=C(NCCCN1CCCCC1)c1cc(-c2ccncc2)nc2ccccc12`: the z-score was 0.14 (inactive). Take `O=C(NC(=O)N1CCOCC1)c1ccc(S(=O)(=O)N2CCOCC2)cc1`: the z-score was 0.605 (inactive). Consider `Cc1ccc(C(=O)N/C(=C\c2ccccc2)C(=O)Nc2c(C)n(C)n(-c3ccccc3)c2=O)cc1`, for which the z-score was -0.355 (inactive). `O=C(c1ccccc1)C(O)c1c[nH]c2ccccc12` (centres undefined): the z-score was 0.51 (inactive). Consider `CCO/C=C1\C(=O)N(c2ccc(C)cc2C)C(=O)c2cc(OC)ccc21`, for which the z-score was 0.06 (inactive).

`O=C1CSC(c2ccccc2)C(=O)N1c1ccc(Br)cc1` (centres undefined): the z-score is 0.345 (inactive). As for `C=CCn1cc(C=C2C(=O)N(C)C(=S)N(C)C2=O)c2ccccc21`, the z-score is 3.29 (inactive). In the case of `Cc1ccccc1C(=O)N1CCc2c([nH]c3ccccc23)C1`, the z-score is 0.37 (inactive). Regarding `Cc1ccc2c(c1)c1c3n2CCN(S(C)(=O)=O)C3CCC1` (centres undefined), the z-score is 0.19 (inactive). Consider `Nc1c(C(=O)O)noc1C(=O)c1ccccc1`, for which the z-score was 2.44 (inactive). `CN(C)C=NC(=O)c1ccc(Oc2ncc(C(F)(F)F)cc2Cl)cc1`: the z-score is -0.275 (inactive).

Turning to `COCCNC(=O)c1ccc(Cn2c(SCC(=O)NCC3CCCO3)nc3ccc(Br)cc3c2=O)cc1` (centres undefined), the z-score is -0.085 (inactive). To `Cc1ccc(S(=O)(=O)c2cnc(SCC(=O)N3CCCc4ccccc43)[nH]c2=O)cc1` belongs -0.55 (inactive); to `O=C(NCCc1ccccc1)c1cc2c(s1)CS(=O)(=O)C2`, 0.17 (inactive); to `OC(CSCc1ccc(Cl)cc1)(c1ccccc1)c1ccccc1`, -0.53 (inactive).

For `Cc1ccc(Oc2cc(Oc3ccc(C)cc3)c3noc4c3c2C(=O)c2ccccc2-4)cc1`, the z-score was 0.03 (inactive). For the compound `COc1ccc([N+](=O)[O-])cc1/C=C1\C(=O)NC(=O)N(c2ccc(Cl)cc2)C1=O`, the z-score is -0.64 (inactive). Consider `O=C1CCc2ccccc2CN1`, for which the z-score was 0.13 (inactive). In the case of `COc1ccccc1C1CCN(C(=O)c2ccccc2C(F)(F)F)CC1`, the z-score is 0.315 (inactive).

In the case of `CCC(C(=O)Nc1cccc(OC)c1)N1C(=O)CCn2nccc21` (centres undefined), the z-score is 0.745 (inactive). For `O=C1c2ccccc2C(=O)N1CC1c2ccccc2CCN1S(=O)(=O)c1cccc2nsnc12` (centres undefined), the z-score was -0.52 (inactive). On to `CCc1ccc(NC(=O)Cc2csc(C)n2)cc1`, for which the z-score is -0.185 (inactive).

For `CCN1C(=O)/C(=C2/Sc3ccccc3N2C2CCCCC2)SC1=S`, the z-score is -0.02 (inactive). Regarding `CCC1CCCCN1C(=O)CSc1ccc(C)cc1` (centres undefined), the z-score is -0.23 (inactive). As to `CC(C)(C)NC(=S)NNc1c(Cl)cncc1Cl`, the z-score is 0.41 (inactive). For the compound `CCN(c1ccccc1)S(=O)(=O)c1cc2c(cc1C)n(C)c(=O)c(=O)n2C`, the z-score is 4.49 (inactive).

Regarding `CCC(C)(C)c1cc2cc(NS(=O)(=O)c3ccccc3)ccc2[nH]1`, the z-score is -0.4 (inactive). On to `O=C(COc1ncn(-c2ccccc2)n1)N/N=C/c1cc(OCc2ccccc2)cc(OCc2ccccc2)c1`, for which the z-score is -1.07 (inactive).

For `Cc1c(Cl)cccc1N=C1NC(=O)/C(=C/c2ccco2)S1`, the z-score was -1 (inactive). On to `CC1(C)c2ccccc2N2CCC(=O)NC21/C=C/c1cccnc1` (centres undefined), for which the z-score was 0.115 (inactive). Regarding `Cc1cccc(-c2noc(-c3ccc(OC(F)(F)F)cc3)n2)c1`, the z-score was -0.145 (inactive). In the case of `O=C(O)CCCN1C(=O)/C(=C2\SC(=S)N(CCCC(=O)O)C2=O)SC1=S`, the z-score is 1.03 (inactive). For the compound `O=C(CC(NCc1ccco1)C(=O)O)Nc1cccc(C(F)(F)F)c1` (centres undefined), the z-score was -0.155 (inactive). Consider `O=C(OCC(=O)N1CCCCC1)c1ccc(OC(F)(F)F)cc1`, for which the z-score was 0.135 (inactive). The value for `O=C(COC(=O)c1ccccc1)Nc1ncc(Cl)cc1Cl` was 0.31 (inactive).

As to `CCOC(=O)c1cc(C#N)c(C)nc1N1CCN(C(=O)OCCN2CCN(Cc3cc4c(cc3Cl)OCO4)CC2)CC1`, the z-score was -0.455 (inactive). Regarding `CC1(C)CC(=O)C(=Cc2c[nH]c3ccccc23)C(=O)C1`, the z-score was -4.71 (active). Take `Cc1c(NS(=O)(=O)c2ccc3c(c2)C(=O)c2ccccc2C3=O)c(=O)n(-c2ccccc2)n1C`: the z-score was -0.465 (inactive). `CCC(C)c1ccc(N2C(=O)C=CC2=O)cc1` (centres undefined): the z-score was -0.045 (inactive). In the case of `Cc1ccc2nc(N3CC(=O)N(CCc4ccccc4)C(=O)C3)c3nncn3c2c1`, the z-score was -0.125 (inactive).
